PubChem BioAssay
Unmarked numbers belong to inactive results. For some assays here: Results with a measured potency or affinity are listed apart. The source made the active and inactive calls. Unless noted, how the calls were made is not given here.

Key:
[1] = antimalarial activity against Dd2 strain (AID 2302;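 active means growth inhibition above 50% at the single 2 µM test dose, taken to imply half-maximal potency below 2 µM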;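 further: 0% = DMSO untreated growth and 100% = chloroquine plus artemisinin killed control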); settings: P. falciparum Dd2 in RBCs, LDH growth readout, 72 h; at 2 µM; hits give high values
[2] = HepG2 cytotoxicity, primary screen, cytotoxicity control for P. falciparum antimalarial project, cell-based, ATP luminescence (AID 2303;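 active means inhibition above 50%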;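 further: 0% = DMSO wells and 100% = digitonin-killed cells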); settings: HepG2 viability, 24-48 h, at 10 µM, hits give high values
[3] = molecular target: L-lactate dehydrogenase (Plasmodium falciparum (isolate CDC / Honduras)) (UniProt Q27743); test: PfLDH activity inhibition – cell lysate, 3D7 strain, counter-screen for P. falciparum growth inhibition project (AID 2304);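 further: 0% = vehicle and 100% = reference inhibitor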; settings: P. falciparum 3D7 crude extract, LDH APAD/NBT absorbance; at 2 µM; hits give high values
[4] = inhibition of 3D7 malaria parasite growth – strain 3D7 (AID 2306);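 further: 0% = DMSO wells and 100% = chloroquine plus artemisinin control wells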; settings: P. falciparum 3D7 erythrocytic growth, LDH absorbance, 72 h; at 2 µM; hits give high values
[5] = molecular target: Calcium-dependent protein kinase 1 (Plasmodium falciparum (isolate 3D7)) (UniProt P62344); test: PfCDPK1 kinase inhibitors, biochemical, TCAMS library (AID 1159585; cut-off not given, nearly all actives have IC50 up to about 0.98 µM;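 further: inhibitors leave more ATP so luminescence rises with inhibition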); settings: recombinant PfCDPK1, Kinase-Glo ATP depletion luminescence
[6] = molecular target: Plasmodium falciparum protein kinase 6 (PK6, PF3D7_1337100) (UniProt Q8IDW1); test: PfPK6 kinase inhibitors, biochemical, TCAMS library (AID 1159586); settings: recombinant PfPK6, Kinase-Glo ATP depletion luminescence
[7] = molecular target: Protein kinase 7 (PK7), Plasmodium falciparum 3D7 (PF3D7_0213400) (UniProt Q7YTF7); test: inhibition of Plasmodium PK7 catalytic activity – biochemical, TCAMS antimalarial set, Kinase-Glo luminescence (AID 1159587); settings: recombinant PfPK7, Kinase-Glo ATP depletion luminescence
[8] = molecular target: Calcium-dependent protein kinase 4 (Plasmodium falciparum (isolate 3D7)) (UniProt Q8IBS5); test: PfCDPK4 kinase inhibitors, biochemical, TCAMS library (AID 1159588; cut-off not given, nearly all actives have IC50 up to about 0.91 µM); settings: recombinant PfCDPK4, Kinase-Glo ATP depletion luminescence
Calcium-dependent protein kinase 4 (Plasmodium falciparum (isolate 3D7)), sequence (Q8IBS5 whole entry, looked up): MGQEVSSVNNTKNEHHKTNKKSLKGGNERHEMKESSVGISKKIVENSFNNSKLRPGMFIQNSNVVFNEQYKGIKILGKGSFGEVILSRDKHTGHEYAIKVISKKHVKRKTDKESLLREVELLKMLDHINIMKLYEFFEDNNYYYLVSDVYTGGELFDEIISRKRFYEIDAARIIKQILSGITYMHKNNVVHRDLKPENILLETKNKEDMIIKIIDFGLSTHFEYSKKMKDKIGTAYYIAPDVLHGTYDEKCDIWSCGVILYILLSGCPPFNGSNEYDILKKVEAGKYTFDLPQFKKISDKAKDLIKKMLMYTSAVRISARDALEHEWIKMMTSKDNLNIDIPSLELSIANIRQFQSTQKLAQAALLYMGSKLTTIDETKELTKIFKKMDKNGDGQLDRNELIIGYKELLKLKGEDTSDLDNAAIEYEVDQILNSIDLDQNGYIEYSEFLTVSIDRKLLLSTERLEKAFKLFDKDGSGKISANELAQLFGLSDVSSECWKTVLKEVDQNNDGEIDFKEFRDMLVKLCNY

Plasmodium falciparum protein kinase 6 (PK6, PF3D7_1337100), sequence (Q8IDW1 1-305): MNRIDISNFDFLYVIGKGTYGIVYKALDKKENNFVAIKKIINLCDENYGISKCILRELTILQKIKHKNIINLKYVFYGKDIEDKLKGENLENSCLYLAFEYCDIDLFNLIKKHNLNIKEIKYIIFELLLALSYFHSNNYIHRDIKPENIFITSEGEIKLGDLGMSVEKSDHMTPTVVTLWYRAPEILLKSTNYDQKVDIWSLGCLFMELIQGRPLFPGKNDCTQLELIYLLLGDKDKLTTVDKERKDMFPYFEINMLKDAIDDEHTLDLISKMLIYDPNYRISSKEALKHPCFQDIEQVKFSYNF
Calcium-dependent protein kinase 1 (Plasmodium falciparum (isolate 3D7)), sequence (P62344 whole entry, looked up): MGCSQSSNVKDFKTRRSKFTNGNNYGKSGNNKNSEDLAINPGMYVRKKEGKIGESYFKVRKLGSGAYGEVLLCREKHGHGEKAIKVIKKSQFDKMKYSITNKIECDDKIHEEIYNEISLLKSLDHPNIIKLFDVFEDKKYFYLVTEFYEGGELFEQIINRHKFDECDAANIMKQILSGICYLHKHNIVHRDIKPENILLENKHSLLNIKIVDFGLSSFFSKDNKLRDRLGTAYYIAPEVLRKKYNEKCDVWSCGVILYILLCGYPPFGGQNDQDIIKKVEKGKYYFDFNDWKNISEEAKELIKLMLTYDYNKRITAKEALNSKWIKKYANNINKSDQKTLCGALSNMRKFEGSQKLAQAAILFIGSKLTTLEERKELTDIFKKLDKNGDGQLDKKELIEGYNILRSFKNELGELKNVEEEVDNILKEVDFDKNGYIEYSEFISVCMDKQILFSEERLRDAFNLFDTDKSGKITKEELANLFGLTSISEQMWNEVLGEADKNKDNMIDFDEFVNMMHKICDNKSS
Protein kinase 7 (PK7), Plasmodium falciparum 3D7 (PF3D7_0213400), sequence (Q7YTF7 1-343): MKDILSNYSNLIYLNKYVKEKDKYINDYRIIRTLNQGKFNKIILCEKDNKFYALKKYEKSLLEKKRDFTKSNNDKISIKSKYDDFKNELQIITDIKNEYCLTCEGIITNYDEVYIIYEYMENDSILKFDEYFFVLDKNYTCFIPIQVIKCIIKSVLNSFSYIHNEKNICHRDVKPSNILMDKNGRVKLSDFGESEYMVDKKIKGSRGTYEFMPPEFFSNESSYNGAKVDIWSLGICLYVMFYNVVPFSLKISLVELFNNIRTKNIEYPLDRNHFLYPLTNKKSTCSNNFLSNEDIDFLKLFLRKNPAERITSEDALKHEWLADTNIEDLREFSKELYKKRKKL
L-lactate dehydrogenase (Plasmodium falciparum (isolate CDC / Honduras)), sequence (Q27743 whole entry, looked up): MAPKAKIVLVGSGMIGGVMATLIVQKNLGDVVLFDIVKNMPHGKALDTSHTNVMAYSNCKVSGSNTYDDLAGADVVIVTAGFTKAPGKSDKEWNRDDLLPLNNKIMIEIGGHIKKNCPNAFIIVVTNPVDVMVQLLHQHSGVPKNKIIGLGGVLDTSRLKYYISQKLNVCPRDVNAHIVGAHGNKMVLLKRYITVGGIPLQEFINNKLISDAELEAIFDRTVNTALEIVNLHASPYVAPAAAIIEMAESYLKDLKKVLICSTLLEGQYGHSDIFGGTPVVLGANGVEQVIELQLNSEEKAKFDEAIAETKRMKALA

Compound	growth inhibition [1]	inhibition [2]	inhibition [3] [%]	growth inhibition [4]	outcome [5]	outcome [6]	outcome [7]	outcome [8]
O=[N+]([O-])c1ccc(Nc2nc(NN=Cc3ccc(-c4ccc([N+](=O)[O-])cc4)o3)nc(Nc3ccccc3)n2)cc1	74% (active)	-9%	-5	101% (active)	inactive	inactive	inactive	inactive
NC1CCN(Cc2cccc(-c3ccc(-c4nc5ccccc5[nH]4)cc3)c2)C1 (stereo unspecified)	58% (active)	24%	-7	100% (active)	inactive	inactive	inactive	inactive
O=[N+]([O-])c1ccc(-n2nc(Cc3ccccc3)n(Cc3cccc(F)c3)c2=S)c(C(F)(F)F)c1	100% (active)	4%	-3	101% (active)	inactive	inactive	inactive	inactive
CN1CCC(c2csc3ccc(NC(=O)Nc4ccc(-c5ccncc5)c5ccccc45)cc23)CC1	71% (active)	8%	0	98% (active)	inactive	inactive	inactive	inactive
COc1c(C2CCN(CCCCNC(=O)c3ccc(-c4ccc(C#N)cc4)cc3)CC2)cc(Cl)c2c1CCCC2	59% (active)	45%	0	93% (active)	inactive	inactive	inactive	inactive
Clc1ccc(Nc2nc(-c3ccccn3)cs2)nc1	90% (active)	36%	-1	95% (active)	inactive	inactive	inactive	inactive
CC(N)(Cc1ccc(O)cc1)c1nn[nH]n1 (stereo unspecified)	2%	7%	4	93% (active)	inactive	inactive	inactive	inactive
O=C(C1CCN(c2nnnn2-c2ccccc2)CC1)N1CCc2ccccc2C1	97% (active)	-7%	-9	97% (active)	inactive	inactive	inactive	inactive
Fc1ccc2nc(-c3cccc(-c4ccc(CNCC5CCCO5)cc4)c3)[nH]c2c1 (stereo unspecified)	98% (active)	36%	0	101% (active)	inactive	inactive	inactive	inactive
O=C(c1ccc(Cl)cc1)C1CCN(CCCOc2ccc3c(c2)CCNCC3)CC1	23%	78% (active)	-2	93% (active)	inactive	inactive	inactive	inactive
Cc1cc(N)c2cc(NC(=O)CCC(=O)Nc3ccc4nc(C)cc(N)c4c3)ccc2n1	77% (active)	-2%	1	85% (active)	inactive	inactive	inactive	inactive
Cc1ccc(NC(C)C(=O)Nc2ccc(C#N)cc2)cc1S(=O)(=O)N1CCCCC1 (stereo unspecified)	92% (active)	11%	1	92% (active)	inactive	inactive	inactive	inactive
Cc1cc(N[C@@H](Cc2ccccc2)C(=O)NCCc2ccccc2)nc(NCc2ccccc2C)n1	85% (active)	37%	-2	99% (active)	inactive	inactive	inactive	inactive
Cc1cc(N(CCCN(C)C)Cc2cc(F)cc(F)c2)nc(Nc2ccc(Cl)cc2)n1	97% (active)	37%	-2	99% (active)	inactive	inactive	inactive	inactive
O=C(NCCN1CCCCC1)c1ccc(CNC(=O)c2ccc(O)c(-c3cccc(C(F)(F)F)c3)c2)cc1	47%	3%	1	94% (active)	inactive	inactive	inactive	inactive
COc1ccc(NC(=O)Nc2ccc(-c3ccccc3)cc2)cc1Cn1nc(Cl)c(N2CCCNCC2)cc1=O	84% (active)	18%	0	102% (active)	inactive	inactive	inactive	inactive
O=C(NCCCCCN1CCC(c2c[nH]c3ccccc23)CC1)Nc1cccc(I)c1	11%	70% (active)	-8	99% (active)	inactive	inactive	inactive	inactive
COc1cccc(-c2ccc(C(=O)NC3CCN(Cc4ccc(C(C)(C)C)cc4)CC3)s2)c1	23%	43%	-2	85% (active)	inactive	inactive	inactive	inactive
N#Cc1ccc(-c2ccc(C(=O)Nc3ccc4c(c3)CCN(C3CCC3)CC4)nc2)cc1	63% (active)	21%	0	99% (active)	inactive	inactive	inactive	inactive

Compound	growth inhibition [1]	inhibition [2]	inhibition [3] [%]	growth inhibition [4]	outcome [5]	outcome [6]	outcome [7]	outcome [8]
Cc1cc(N[C@@H](CC(C)C)C(=O)Nc2ccccc2)nc(NCC2CCCCC2)n1	95% (active)	8%	1	101% (active)	inactive	inactive	inactive	inactive
COc1cccc(CNC(=O)c2ccnc(-c3cccc(CN(C)C4CCN(C)CC4)c3)c2)c1	46%	19%	-1	100% (active)	inactive	inactive	inactive	inactive
O=C(Nc1nc2cc(S(=O)(=O)NCCCN3CCOCC3)ccc2n1CCCn1ccnc1)c1ccc(Cl)cc1	-6%	-27%	-1	95% (active)	inactive	inactive	inactive	inactive
COc1cc(C(=O)Nc2cccc(-c3nc4ccccc4[nH]3)c2)cc(OC)c1OC	41%	25%	-3	99% (active)	inactive	inactive	inactive	inactive
O=C(NCCCCN1CC=C(c2ccc3c(c2OCc2ccccc2)CCCC3)CC1)c1ccc(-c2ccc(C(F)(F)F)cc2)cc1	82% (active)	19%	-5	97% (active)	inactive	inactive	inactive	inactive
CC1CCN(c2nc(C(=O)Nc3ccc(F)cc3C(F)(F)F)c(C(C)C)s2)CC1	66% (active)	5%	-5	101% (active)	inactive	inactive	inactive	inactive
CC(C)(C)CC(C)(C)c1ccc(O)c(C(=O)Nc2cccc([N+](=O)[O-])c2)c1	97% (active)	49%	-8	95% (active)	inactive	inactive	inactive	inactive
O=C(Nc1cccc(-c2ccc(-c3nc4ccc(C(F)(F)F)cc4[nH]3)cc2)c1)c1ccoc1	42%	76% (active)	-4	98% (active)	inactive	inactive	inactive	inactive
Cc1cc(Nc2ccc3c(c2)CCC3)n2ncnc2n1	48%	4%	-2	86% (active)	inactive	inactive	inactive	inactive
Nc1ccc2nc(C=Cc3ccc(Cl)cc3)[nH]c2c1	83% (active)	19%	1	91% (active)	inactive	inactive	inactive	inactive
COc1ccccc1CCNc1nc(C)cc(NCCC(=O)NCCOc2ccccc2)n1	14%	11%	-3	85% (active)	inactive	inactive	inactive	inactive
O=C(NC1CCN(CCN2CCc3ccccc3CC2)CC1)c1ccc(-c2ccc(C(F)(F)F)cc2)cc1	43%	45%	-4	99% (active)	inactive	inactive	inactive	inactive
FC(F)(F)c1ccc2nc(-c3ccc(-c4cccc(CNCCc5cccnc5)c4)s3)[nH]c2c1	98% (active)	26%	-3	101% (active)	inactive	inactive	inactive	inactive
COc1ccc2nccc([C@@H](O)CN3CCC(NCc4nc5c(C#N)cccc5[nH]4)CC3)c2c1	9%	-3%	-5	96% (active)	inactive	inactive	inactive	inactive
CNC(=O)NC1=NC(C)(C)N(OCc2ccc(Cl)c(Cl)c2)C(NC(=O)NC)=N1	-3%	1%	-2	99% (active)	inactive	inactive	inactive	inactive
O=[N+]([O-])c1cccc(C=NNc2nc(Nc3ccccc3)nc(Nc3ccccc3)n2)c1	55% (active)	10%	3	99% (active)	inactive	inactive	inactive	inactive
Cc1cc(=O)oc2c1ccc1oc(C(O)c3ccc(Cl)cc3)c(C)c12 (stereo unspecified)	96% (active)	-7%	1	95% (active)	inactive	inactive	inactive	inactive
CC(C)Cc1cn(-c2nc(-c3nc4ccccc4[nH]3)cs2)c2ccncc12	99% (active)	34%	-2	102% (active)	inactive	inactive	inactive	inactive
